# SMN2 splice enh: SMN2 splice variant enhancement | HEK293 SMN2-luciferase splicing reporter, luminescence, 30-36 h | Potency, µM (top dose mostly 46.1 µM), inactives show top-dose activity change, positive = activation, most hits filed as activators | 2.8% of 210,000 active; further: % of control where 0% means no effect; nearly all actives have a fitted effect of over 55% in size
#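 HEK293 cells carry an SMN2 minigene-luciferase reporter in which exon 7 inclusion puts luciferase in frame. Cells were seeded at 2000 cells/well, attached for 10-12 hours, then exposed to compounds for 30-36 hours at 37C before ONE-Glo luminescence.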
# Rab9 prom act: activates the Rab9 promoter. Huh7 Rab9 promoter-luciferase reporter, luminescence, 24 h. Potency, µM (doses to about 9.22 µM), for the others: at the highest dose activation, negative = inhibition, usual class: activators. 2.8% of 320,000 active; further: % of control where 0% means no effect; nearly all actives have a fitted effect of over 60% in size
#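 Promoter activation is measured as luciferase luminescence in Huh7 cells stably transfected with a Rab9 promoter–luciferase construct, following 24 h compound exposure at 37 °C and 10 min reagent incubation at ambient temperature.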
# ELG1 DNA repair: inhibitors of ELG1-dependent DNA repair in HEK293T cells; HEK293T ELG1-luciferase reporter, luminescence, 16 h; DNA damage induced by 5-fluorouridine; Potency, µM (titrated, usually from 46.1 µM), for the others: at the top dose activity change, negative = inhibition, most hits filed as inhibitors; 2.3% of 330,000 active; AID 504467; further: on the % scale 0 is the no-effect control and ±100 the full control effect; nearly all actives have a fitted effect of over 55% in size
#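 DMSO vehicle served as the neutral condition. Each well held 2,000 cells given 5-fluorouridine plus compound; after 16 hr at 37 °C/5% CO2, ONE-Glo was added and luciferase measured 30 min later.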
# FLuc modulator: firefly luciferase modulation, counter-screen for miR-21 project; P08659; purified FLuc, Km substrates, luminescence inhibition; Potency, µM (series often up to 57.5 µM), for the others: top-dose activity change, negative = inhibition, usual class: inhibitors; 6.9% of 360,000 active;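 further: plate controls were vehicle for no effect and reference inhibitor for full effect; nearly all actives have a fitted effect of over 55% in size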
#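 Purified P. pyralis luciferase (10nM final) with 10uM D-luciferin and 10uM ATP (Km levels) in 50mM Tris acetate pH 7.5, 10mM Mg acetate, 0.01% Tween-20, 0.05% BSA; qHTS 6-point titration, ~60 µM downward; luminescence read.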
# ELG1 genotoxic: inducers of genotoxicity in HEK293T ELG1-luciferase cells. HEK293T ELG1-luciferase reporter, luminescence, 16 h. Potency, µM (series often up to 46 µM), without a hit: at the top dose activity change, positive = activation, actives largely listed as activators. 1.3% of 330,000 active; further: % of control where 0% means no effect; nearly all actives have a fitted effect of over 60% in size
#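 ELG1-luciferase HEK293T cells, 2,000/well; compound pinned in; 16 hr, 37 °C, 5% CO2; ONE-Glo, 30 min RT; luminescence on CCD imager.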
# NPC1 prom act: NPC1 promoter activation; Huh7 NPC1 promoter luciferase reporter, 24 h; Potency, µM (series often up to 9.22 µM), for inactives: at the highest dose activation, most hits filed as activators; 2.4% of 320,000 active; further: % of control where 0% means no effect; nearly all actives have a fitted effect of over 60% in size
#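 Quantitative HTS used a cell-based reporter: Huh7 cells stably bearing the NPC1 promoter upstream of luciferase were treated with compounds for 24 h, and promoter activation was read as luminescence.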
# ELG1 FLuc counter: luciferase inhibition in cell-free luciferin readout for ELG1 hits; shares compounds with ELG1 DNA repair; cell-free firefly luciferase luminescence counter-screen, ViewLux; Potency, µM (top dose mostly 46.1 µM), for the others: top-dose activity change, negative = inhibition, hits mostly inhibitors; 3% of 350 active; further: on the % scale 0 is the no-effect control and ±100 the full control effect
# ELG1 Luc conf: human ELG1 repair inhibition, luciferase-tagged ELG1 confirmation; 68% of 670 active; HEK293T ELG1-luciferase levels, luminescence; cells co-treated with 5-fluorouridine; AID 624248; shares compounds with ELG1 DNA repair; Potency, µM (doses to about 46.1 µM), for inactives: at the top dose activity change, negative = inhibition, hits mostly inhibitors; further: on the % scale 0 is the no-effect control and ±100 the full control effect; nearly all actives have a fitted effect of over 55% in size
# ELG1-Luc MMS: confirmation of human ELG1 repair inhibitors, MMS stimulated; shares compounds with ELG1 DNA repair; HEK293T luciferase-tagged ELG1 level, MMS stimulated; Potency, µM (titrated, usually from 46.1 µM), without a hit: at the top dose activity change, negative = inhibition, most hits filed as inhibitors; 53% of 670 active; AID 624249; further: on the % scale 0 is the no-effect control and ±100 the full control effect; nearly all actives have a fitted effect of over 60% in size
# ELG1 5-FU: confirmation of ELG1 repair inhibitors: viability with 5FU; Potency, µM (doses to about 46.1 µM), without a hit: at the top dose activity change, negative = viability loss, most hits filed as cytotoxic; AID 624250; 670 tested, under 10 active; cell viability with 5-FU, ELG1-dependent repair; shares compounds with ELG1 DNA repair;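 further: ELG1-luc HEK293T cells cotreated with 5-fluorouridine at 10 µM final; viability measured 16 h after compound addition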
# ELG1 MMS viab: confirmation of ELG1 repair inhibitors: viability with MMS; 33% of 670 active; Cell viability with MMS, ELG1-dependent DNA repair; Potency, µM (series often up to 46.1 µM), without a hit: at the top dose activity change, negative = viability loss, usual class: cytotoxic; shares compounds with ELG1 DNA repair; AID 624251;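 further: ELG1-luc HEK293T cells co-treated with 10 µM MMS; viability read 16 h after compound addition; on the % scale 0 is the no-effect control and ±100 the full control effect; nearly all actives have a fitted effect of over 60% in size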
# ELG1 unstim viab: affects unstimulated cell viability, ELG1 hit counter-screen | cell viability counter-screen, unstimulated, luminescence | 8% of 900 active | Potency, µM (series often up to 45.9 µM), for inactives: top-dose activity change, negative = loss of viability, actives largely listed as cytotoxic | AID 624252 | shares compounds with ELG1 DNA repair;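 further: compound exposure lasted 16 hours before reading; on the % scale 0 is the no-effect control and ±100 the full control effect; nearly all actives have a fitted effect of over 55% in size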
# FLuc biochem: inhibits purified firefly luciferase, counter-screen for ELG1 hits; purified firefly luciferase, luminescence counter-screen; AID 624253; shares compounds with ELG1 DNA repair; 10% of 350 active; Potency, µM (top dose mostly 57.5 µM), for inactives: top-dose activity, negative = inhibition, actives largely listed as inhibitors; further: on the % scale 0 is the no-effect control and ±100 the full control effect
# Active calls of the source: *; ? = inconclusive; / = no result shown. In the library only some 9.2% were active in any assay of this set; here they are far more common. The call rests on the fitted dose curve; in most records, active means well fitted curve in the direction sought with a large enough effect; inconclusive means small, poorly fitted or top-dose-only effect, or another doubt; inactive means no such curve, though single readings can be large; an effect the other way counts as inactive or inconclusive. Potency means the concentration at half of the fitted maximal effect.
SMILES,SMN2 splice enh,Rab9 prom act,ELG1 DNA repair,FLuc modulator,ELG1 genotoxic,NPC1 prom act,ELG1 Luc conf,ELG1-Luc MMS,ELG1 5-FU,ELG1 MMS viab,ELG1 unstim viab,others
Cc1c(Cl)cccc1Nc1nn2c(=O)c3ccc(C(=O)NCCC4=CCCCC4)cc3nc2s1,/,/,/,-6.7%,/,/,/,/,/,/,/,
CS[C@@H]1SC[C@H]2C(=O)N(C)C(C(C)C)C(=O)OC[C@@H](NC(=O)c3cnc4ccccc4n3)C(=O)N[C@@H](C)C(=O)N(C)[C@H]1C(=O)N(C)C(C(C)C)C(=O)OC[C@@H](NC(=O)c1cnc3ccccc3n1)C(=O)N[C@@H](C)C(=O)N2C (stereo partly specified),/,/,/,/,/,/,0.141µM*,0.0561µM*,16.6%,0.199µM*,-3.5%,ELG1 FLuc counter=?;FLuc biochem=1.6%
Cc1[nH]n(-c2nc(-c3ccc(Cl)cc3)cs2)c(=O)c1N=Nc1ccc(O)cc1,/,-69.2%,4.11µM*,?,-12.8%,-48.9%,15.8µM*,15.8µM*,?,28.1µM*,?,
Cn1c(=O)[nH]c2cc(-c3noc(-c4ccc(Br)cc4)n3)ccc21,/,/,/,-5.3%,/,/,/,/,/,/,/,
COc1ccccc1N1CCN(C(=O)CSc2n[nH]c(-c3ccccc3)n2)CC1,/,/,/,-10.4%,/,/,/,/,/,/,/,
COc1ccc(C(=O)c2ccccc2)c2c(O)ccc(C(=O)c3ccccc3)c12,-79.1%,-20.7%,?,-0.3%,-1.2%,-11.8%,4.99µM*,1.58µM*,-2.9%,2.23µM*,?,
NC(=O)c1ccc(N2CCN(S(=O)(=O)c3ccccc3)CC2)c([N+](=O)[O-])c1,-45.0%,-15.6%,1.64µM*,0.4%,-3.2%,-31.9%,?,0.705µM*,2.0%,0.791µM*,-16.9%,
CN(C)c1ccc(/C=C2\C=Cc3ccccc32)c(F)c1,/,/,/,/,/,/,/,/,/,/,-3.9%,
CCN(CC)CCN1C(=O)C(=O)/C(=C(/O)c2cnn(-c3ccccc3)c2C)C1c1ccc(C)o1 (stereo unspecified),7.5%,?,?,?,?,29.9%,/,/,/,/,/,
C=C(C)CNC(=O)CCc1nnc(C2(c3ccc(Cl)cc3)CCC2)o1,/,?,?,?,11.8%,11.1%,/,/,/,/,/,
O=C(c1ccco1)n1nc(-c2ccco2)nc1SCc1ccccc1,7.9%,?,?,-9.0%,?,-4.8%,/,/,/,/,/,
Cc1ccc(NC(=O)c2ccc3c(c2)S(=O)(=O)c2ccccc2C3=O)cc1S(=O)(=O)N1CCOCC1,/,-3.4%,?,-1.1%,-1.3%,-12.9%,/,/,/,/,/,
CC1CCCCN1c1ncnc(N)c1[N+](=O)[O-] (stereo unspecified),-12.1%,0.3%,3.26µM*,1.9%,-11.5%,?,7.05µM*,14.1µM*,1.8%,?,6.1%,

# Screens as filed in PubChem.
